Laboratory results reported in PubChem BioAssay (EPA / NIEHS).
Inconclusive results are not listed. Activity calls are given as the source filed them. How the source made its calls, unless noted: active means hit-call score of the fitted dose curve at least 0.9, where 1 is the maximum; inactive means score below 0.9.

Experiments:
[1] = CCTE_Shafer_MEA_acute_spike_number: CCTE's Neural Acute Assay for Total Number of Spikes, Shafer Lab (AID 2284008);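 on AC50: curve fitted for decrease in spike count so AC50 reflects inhibitors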
In short: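 Primary rat cortical neurons on 16-electrode MEA wells; on DIV 13 or 15, 40-min baseline then 40-min recording with compound (0.03-40 uM) at 37 C. Spikes detected at 8x rms noise; percent change versus baseline, DMSO as negative control.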

[2] = CCTE_Shafer_MEA_acute_firing_rate_mean: CCTE's Neural Acute Assay for Mean Firing Rate, Shafer Lab (AID 2284009);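 further: analyzed for loss of signal so actives lower firing rate relative to DMSO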
In short: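 Rat cortical neuron cultures matured to DIV 13 or 15, equilibrated 20 min at 37 C, then recorded 40 min for baseline. Compound (0.03-40 uM) added and a further 40 min recorded; percent change in mean firing rate calculated per well.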

[3] = CCTE_Harrill_HTTr_Viability_MCF7: CCTE's 6-hour Cell Viability Assessment for the High-Throughput Transcriptomics (HTTr) Platform, in MCF-7 cells cultured in DMEM + 10% fetal bovine serum, Harrill Lab (AID 2284010)
In short: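 Propidium iodide exclusion, imaged by high-content analysis, gauged viability after a six-hour exposure across eight concentrations. Cells were MCF-7 grown in DMEM with 10% fetal bovine serum; fits run in both directions against DMSO.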

[4] = CCTE_Harrill_HTTr_Apoptosis_MCF7: CCTE's 6-hour Apoptosis Assessment for the High-Throughput Transcriptomics (HTTr) Platform, in MCF-7 cells cultured in DMEM + 10% fetal bovine serum, Harrill Lab (AID 2284011)
In short: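 MCF-7 cells in DMEM + 10% fetal bovine serum were exposed to chemicals for 6 hours over an eight-point dilution series. Caspase-3/7 activation was imaged by high content imaging with CellEvent Caspase 3/7 Green; bidirectional fitting used DMSO as baseline.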

[5] = CCTE_Shafer_MEA_acute_burst_number: CCTE's Neural Acute Assay for Single-Electrode Bursts, Shafer Lab (AID 2284013)
In short: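 Percent change in single-electrode burst number per well, from 40-min recordings taken before and after adding compound (0.03-40 uM) to primary rat cortical neurons on MEA plates at DIV 13 or 15, 37 C.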

[6] = CCTE_Shafer_MEA_acute_burst_duration_mean: CCTE's Neural Acute Assay for Mean Burst Duration, Shafer Lab (AID 2284014);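 further: hits are decreases in mean burst duration relative to DMSO controls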
In short: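 Rat cortical cultures, DIV 13/15; 40 min baseline, then 40 min with compound (0.03-40 uM), 37 C. Spikes: 300-5000 Hz band-pass, 8x rms threshold. Read-out: % change in mean single-electrode burst duration, DMSO-referenced, loss direction.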

[7] = CCTE_Shafer_MEA_acute_per_burst_spike_number_mean: CCTE's Neural Acute Assay for Average Number of Spikes Per Burst, Shafer Lab (AID 2284015);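 further: hits are decreases in mean spikes per burst versus baseline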
In short: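 Rat primary cortical neurons on 48-well MEAs (DIV 13 or 15) were treated with 0.03-40 uM compound at 37 C. Mean spikes per burst over 40 min were recorded before and after exposure and expressed as percent change from baseline, relative to DMSO.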

[8] = CCTE_Shafer_MEA_acute_interburst_interval_mean: CCTE's Neural Acute Assay for Mean Interburst Interval, Shafer Lab (AID 2284016);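 further: percent change of mean interburst interval versus each well's own pre-dose baseline; curves fitted for decrease in interburst interval relative to DMSO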
In short: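 Rat primary cortical neurons on 48-well MEAs at DIV 13 or 15 were exposed acutely to 0.03-40 uM. Spikes detected at 8x rms noise, 37 C. Mean interburst interval from 40 min recordings expressed as percent change from 40 min pre-treatment baseline.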

[9] = CCTE_Shafer_MEA_acute_burst_percentage_mean: CCTE's Neural Acute Assay for Percentage of Spikes in a Burst, Shafer Lab (AID 2284017);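 on AC50: curve fitted for loss of signal so potency reflects decreased burst percentage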
In short: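 Primary rat cortical neurons on 48-well MEA plates, treated on DIV 13 or 15 at 0.03-40 uM. Spikes detected at 8x rms noise at 37C; percent change from 40-min baseline to 40-min post-dose recording, fitted versus DMSO.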

[10] = CCTE_Harrill_HTTr_CellCount_MCF7: CCTE's Cell Proliferation Assessment for the High-Throughput Transcriptomics (HTTr) Platform, Harrill Lab (AID 2284012; active means hit-call score of the fitted dose curve at least 0.9, where 1 is the maximum;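 further: cells exposed to compound for six hours; intended direction is loss of nuclei count meaning fewer cells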)
In short: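 Cell count from high-content imaging of Hoechst-labeled nuclei serves as viability/growth readout. Chemicals were applied to MCF-7 cells in eight concentrations for six hours, with fitting in both directions relative to DMSO.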

CC(C)=CCCC(C)=CC=O
outcome [1]: inactive
outcome [2]: inactive
outcome [3]: inactive
outcome [4]: inactive
outcome [5]: inactive
outcome [6]: inactive
outcome [7]: inactive
outcome [8]: inactive
outcome [9]: inactive

Cc1[nH]cnc1C[C@H]1CCc2c(C)c3ccccc3n2C1=O
AC50 [1]: 4.12 µM (active)
AC50 [2]: 4.13 µM (active)
outcome [3]: inactive
outcome [4]: inactive
outcome [10]: inactive
outcome [5]: inactive
outcome [6]: inactive
outcome [7]: inactive
outcome [8]: inactive
AC50 [9]: 9 µM (active)

COc1cccc(-c2ccc(/C=C\CN3CCCCCC3)cc2Cl)c1
AC50 [1]: 3.65 µM (active)
AC50 [2]: 3.65 µM (active)
outcome [3]: inactive
outcome [4]: inactive
outcome [10]: inactive
outcome [5]: inactive
outcome [6]: inactive
outcome [7]: inactive
outcome [8]: inactive
AC50 [9]: 1.34 µM (active)

O=C(CCCCCCCCc1cccnc1)N1CCC(C=C(c2ccccc2)c2ccccc2)CC1
outcome [3]: inactive
outcome [4]: inactive

O=C(O)c1cccc(N(Cc2cccnc2)c2ccc(OC(F)F)c(OC(F)F)c2)c1
outcome [3]: inactive
outcome [4]: inactive
outcome [10]: inactive

C[C@](N)(Cc1ccc(O)c(O)c1)C(=O)O
outcome [3]: inactive
outcome [4]: inactive

CCCCCCCCCCCCCCCO
outcome [3]: inactive
outcome [4]: inactive

CCOC(=O)COc1ccc2c(c1)CC(NCC(O)c1cccc(Cl)c1)CC2 (stereo unspecified)
outcome [3]: inactive
outcome [4]: inactive
outcome [10]: inactive

O=c1[nH]c2ccc(S(=O)CCN3CCC(Cc4ccc(F)cc4)CC3)cc2o1 (stereo unspecified)
outcome [3]: inactive
outcome [4]: inactive

CCCCCCCCO
outcome [3]: inactive
outcome [4]: inactive

O=C1CCC(N2C(=O)c3ccccc3C2=O)C(=O)N1 (stereo unspecified)
outcome [3]: inactive
outcome [4]: inactive
outcome [10]: inactive

O=C(NS(=O)(=O)/C=C/c1ccccc1)c1ccc(F)cc1Cl
outcome [3]: inactive
outcome [4]: inactive

O=C1CCCCCN1
outcome [3]: inactive
outcome [4]: inactive

CC(C)CC(C)(O)C#CC(C)(O)CC(C)C (stereo unspecified)
outcome [3]: inactive
outcome [4]: inactive

Nc1ccc(Nc2ccccc2)cc1
outcome [3]: inactive
outcome [4]: inactive
outcome [10]: inactive

CC(C)CCO
outcome [3]: inactive
outcome [4]: inactive

CCNc1ccccc1
outcome [3]: inactive
outcome [4]: inactive
outcome [10]: inactive

C1N2CN3CN1CN(C2)C3
outcome [3]: inactive
outcome [4]: inactive

CC(C)=CCC/C(C)=C/CO
outcome [3]: inactive
outcome [4]: inactive
outcome [10]: inactive

COCCOCCOCCOC
outcome [3]: inactive
outcome [4]: inactive
outcome [10]: inactive

C1=CCCC=CCCC=CCC1
outcome [3]: inactive
outcome [4]: inactive
outcome [10]: inactive

Fc1ccccc1[C@@H](F)COC1CCC(Nc2ncnc3[nH]ncc23)CC1 (stereo partly specified)
outcome [3]: inactive
outcome [4]: inactive
outcome [10]: inactive

CCOCCOCCOCCO
outcome [3]: inactive
outcome [4]: inactive
outcome [10]: inactive

CN(C)c1ccc(Cc2ccc(N(C)C)cc2)cc1
outcome [3]: inactive
outcome [4]: inactive

NC(=O)NO
outcome [3]: inactive
outcome [4]: inactive
outcome [10]: inactive

CCN(C(=O)c1cc(C)cc(OC[C@H](C)Nc2ccncc2)c1)C(C)C
outcome [3]: inactive
outcome [4]: inactive
outcome [10]: inactive

Nc1cccc(N)c1
outcome [3]: inactive
outcome [4]: inactive

Cn1c(=O)cc(Oc2ccc(F)cc2F)c2cnc(NCC(C)(C)O)nc21
outcome [3]: inactive
outcome [4]: inactive

Cc1ccc(C)c(O)c1
outcome [3]: inactive
outcome [4]: inactive

COc1ccc(/C=C/S(=O)(=O)NC(=O)c2ccc(C)cc2Cl)cc1
outcome [3]: inactive
outcome [4]: inactive

CC[C@H](C)C(=O)O[C@H]1C[C@@H](C)C=C2C=C[C@H](C)[C@H](CC[C@@H]3C[C@@H](O)CC(=O)O3)[C@H]21
outcome [3]: inactive
outcome [4]: inactive

Clc1nc(Cl)c(Cl)c(Cl)c1Cl
outcome [3]: inactive
outcome [4]: inactive
outcome [10]: inactive

CC1=CC(=O)CC(C)(C)C1
outcome [3]: inactive
outcome [4]: inactive
outcome [10]: inactive

COC(=O)c1ccccc1O
outcome [3]: inactive
outcome [4]: inactive
outcome [10]: inactive

COc1ccc(-n2nc(C(F)F)cc2-c2ccc(S(C)=O)cc2)cc1 (stereo unspecified)
outcome [3]: inactive
outcome [4]: inactive
outcome [10]: inactive

CN(C)c1ccc(N=NS(=O)(=O)O)cc1
outcome [3]: inactive
outcome [4]: inactive
outcome [10]: inactive

Cc1ccc(O)cc1
outcome [3]: inactive
outcome [4]: inactive
outcome [10]: inactive

CC(C)CCCCCCOC(=O)c1ccc(C(=O)OCCCCCCC(C)C)c(C(=O)OCCCCCCC(C)C)c1
outcome [3]: inactive
outcome [4]: inactive
outcome [10]: inactive

COCCOc1cc2cc(C(=O)NC3CCN(C(C)C)CC3)n(CC(=O)Nc3ccc(Cl)cn3)c2cn1
outcome [3]: inactive
outcome [4]: inactive
outcome [10]: inactive

CC(O)CN(CCN(CC(C)O)CC(C)O)CC(C)O (stereo unspecified)
outcome [3]: inactive
outcome [4]: inactive
outcome [10]: inactive

CC(C)c1cccc(C(C)C)c1N1C(=O)c2ccc(O)cc2C1=O
outcome [3]: inactive
outcome [4]: inactive
outcome [10]: inactive

CCn1nc(Cc2ccccc2)cc1C1CCN(C[C@H]2C[C@H](N(C)[C@@H](C(=O)O)C(C)C)C[C@@H]2c2cccc(F)c2)CC1
outcome [3]: inactive
outcome [4]: inactive
outcome [10]: inactive

CCOCCO
outcome [3]: inactive
outcome [4]: inactive
outcome [10]: inactive

COC(=O)c1c(Cl)c(Cl)c(C(=O)OC)c(Cl)c1Cl
outcome [3]: inactive
outcome [4]: inactive
outcome [10]: inactive
